Our source for the composite z-score values is PubChem BioAssay.

The target of this experiment is Torsin-1A (Homo sapiens) (UniProt O14656). Briefly: torsin A binders from cell lysate, primary screen, small-molecule microarray, wild-type, 635/667 nm (AID 1149). The conditions noted are these: COS7 hTOR1A-WT lysate, 635 nm fluorescence, higher = more signal.
Sequence of Torsin-1A (Homo sapiens) (O14656 whole entry, looked up): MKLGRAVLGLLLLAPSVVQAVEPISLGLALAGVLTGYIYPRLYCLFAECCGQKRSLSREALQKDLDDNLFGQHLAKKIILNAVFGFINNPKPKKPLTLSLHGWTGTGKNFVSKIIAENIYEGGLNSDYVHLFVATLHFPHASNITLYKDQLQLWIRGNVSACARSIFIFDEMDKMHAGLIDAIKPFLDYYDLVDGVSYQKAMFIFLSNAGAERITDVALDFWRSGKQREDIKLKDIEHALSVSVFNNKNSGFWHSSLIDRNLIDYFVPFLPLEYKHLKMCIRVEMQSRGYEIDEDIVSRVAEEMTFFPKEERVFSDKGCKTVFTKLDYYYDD
Turning to `COc1ccc([Si](C)(C)[C@@H]2[C@@H](CCO)O[C@]3(C(=O)N(Cc4cccc(N5CCOC5=O)c4)c4ccccc43)[C@H]2C)cc1`, the composite z-score was found to be 0.531.

Take `CCOC(=O)C1=CC[C@H]2C(=O)N(c3ccccc3)C(=O)[C@@H]12`: the composite z-score was 0.079.

In the case of `CCOC(=O)C[C@H]1[C@H](OC(=O)c2ccc(C(=O)c3ccccc3)cc2)[C@@H](NC(=O)Cc2ccc(OC)cc2)c2cc(OCCCO)ccc2N1C(=O)c1ccc2ccccc2n1`, the composite z-score was -0.202.

For the molecule `COC(=O)[C@@]1(Cc2ccc(F)cc2)[C@H]2c3cc(C(=O)N(C)C)n(Cc4cc(C)n(C)n4)c3C[C@H]2CN1C(=O)c1ccccc1`, the composite z-score turned out to be 0.149.

Turning to `CCCC[C@@H]1C[C@H]1[C@@H](NC(=O)c1cccnc1)c1ccc(Cl)cc1`, the composite z-score is -1.57.

In the case of `[N-]=[N+]=Nc1ccccc1C[C@@]1(C(=O)N2CCCCC2)N=C(c2ccc(OCCCO)cc2)O[C@@H]1c1ccccc1N=[N+]=[N-]`, the composite z-score was 0.46.

The molecule `C=CCC(OC(C)=O)[C@@H]1[C@@H](N(Cc2ccc(-c3cccc(C(F)(F)F)c3)o2)C(=O)c2cccc3ccccc23)c2cc(OCCCO)ccc2N1C(=O)Cc1ccc2ccccc2c1` (stereo not given in full) displayed a composite z-score of 1.34.

As to `CCCCN1CC=CC23O[C@@H]4C=CCOC(=O)[C@@H]4[C@H]2C(=O)N(CCCCCCO)[C@@H]3C1=O` (stereo not given in full), the composite z-score is -0.873.

`O=C1C2C=CC(C(O)C=Cc3ccc([N+](=O)[O-])cc3)N(n3cnnc3)C2C(=O)N1Cc1ccccc1` (stereo not given) had a composite z-score of 1.95.

Take `O=C1[C@H]2C=C(Br)[C@H](C[C@@H]2OCCCCCCO)[C@@]12CO2`: the composite z-score was 0.36.

With `CCCCCCCCCCC(O)C1C=CC2C(=O)NC(=O)C2N1Nc1ccc(Cl)cc1Cl` (stereo not given), the composite z-score is -1.76.

`C=CC1c2cc(O)c(OC)cc2CCN1Cc1cccc(OC(F)(F)F)c1` (stereo not given): the composite z-score is -1.1.

As to `CC(C)[Si](C#C[Si](C(C)C)(C(C)C)C(C)C)(O[C@H](C)c1cn(Cc2ccccc2)nn1)C(C)C`, the composite z-score was 0.709.

Consider `O=C1O[C@H](c2ccccc2)[C@H](c2ccccc2)N2[C@H]1[C@@H](C(=O)NC[C@H](O)c1ccccc1)[C@]1(C(=O)Nc3ccc(C#CC4=CCCCC4)cc31)[C@H]2c1ccccc1OCCO`, for which the composite z-score turned out to be 0.0585.

With `COc1ccc(-c2cc3c(c(Cc4ccccc4)n2)[Si](C(C)C)(C(C)C)OC3)cn1`, the composite z-score is -0.0113.

As to `C=CCC(OC(C)=O)[C@@H]1[C@@H](N(Cc2ccc(-c3cccc(C(F)(F)F)c3)o2)C(=O)Cc2ccc(OC)cc2)c2cc(OCCCO)ccc2N1C(=O)c1ccc2ccccc2c1` (stereo not given in full), the composite z-score was -2.27.

With `CCC(CC)C(O)C1C=CC2C(=O)N(c3ccccc3)C(=O)C2N1Nc1ccccc1` (stereo not given), the composite z-score was -0.0952.

With `CN1C(=O)C2C=CC(C(O)c3c(F)cccc3Cl)N(NC(=O)OC(C)(C)C)C2C1=O` (stereo not given), the composite z-score turned out to be 0.622.

The molecule `C=C[C@H](C)[C@@H](OC(=O)Nc1ccc(SC)cc1)c1ccc(O)c2ccccc12` displayed a composite z-score of 0.163.

`COc1ccccc1CN1C(=O)c2ccccc2[C@@H](C(=O)NCc2ccccc2)[C@@H]1c1ccc(CO)cc1`: the composite z-score was 0.408.

Take `O=C1OCC=C[C@H]2OC34C=CCN(Cn5nnc6ccccc65)C(=O)[C@H]3N(CCCCCO)C(=O)[C@@H]4[C@@H]12` (stereo not given in full): the composite z-score is -0.884.

Regarding `Cc1ccc(S[C@]2(C(=O)NCC(C)C)CC(=O)N(Cc3cc(C(F)(F)F)cc(C(F)(F)F)c3)[C@@H]2c2ccc(CO)cc2)cc1`, the composite z-score was 0.234.

`CS(=O)(=O)CCOC(=O)C1=CC(CCCO)=CC(C2CC2)N(Cc2cc3c(cc2Br)OCO3)C=C1C(=O)OCCS(C)(=O)=O` (stereo not given) came in with a composite z-score of 0.913.

`C=CCOC(=O)[C@H]1[C@@H]2C(=O)O[C@@H](c3ccccc3)[C@@H](c3ccccc3)N2[C@@H](c2ccc(OCCOC(=O)[C@H]3C[C@H]4C(=O)N[C@@H](CCCCN(C)C)C(=O)N4[C@H]3c3cccc(OCCO)c3)cc2)[C@]12C(=O)Nc1ccc(I)cc12` had a composite z-score of 0.166.

With `COc1ccc([Si](C)(C)[C@H]2[C@H](CC(=O)N3CCC[C@H]3CO)O[C@@]3(C(=O)N(Cc4cccc(N5CCOC5=O)c4)c4ccccc43)[C@@H]2C)cc1`, the composite z-score is 0.716.

Regarding `O=C1OCCC=C[C@H]2OC34C=CCN(c5ccc(Cl)cc5)C(=O)[C@H]3N(CCCO)C(=O)[C@@H]4C12` (stereo not given in full), the composite z-score is -0.531.

`COc1ccc(C(O)C2C=CC3C(=O)N(C)C(=O)C3N2N(c2ccccc2)c2ccccc2)c2ccccc12` (stereo not given) yielded a composite z-score of 0.415.

As to `COCC(=C=CC[C@H](O)c1cccc(OCCO)c1)CCO`, the composite z-score is -0.744.

For `CC[C@@H]1C=C(C(=O)O)[C@H](c2ccc(C)cc2)N1S(=O)(=O)c1ccc(C)cc1`, the composite z-score came to 0.063.

Molecule `O=C1NC(=O)C2C1C=CC(C(O)C1CC=CCC1)N2Nc1ccccn1` (stereo not given) came in with a composite z-score of 0.153.
